# Laboratory results as given in PubChem BioAssay AID434970 (Sanford-Burnham Center for Chemical Genomics, 2010).
# Hit rate of the full screen: of about 11,000 compounds, about 310 (2.8%) were called active. No stated cut-off is given here; in the data, active means activity change below about -85%; inactive means the rest. The entries come from a sample that favours actives as a whole.
# Tested on: intestinal alkaline phosphatase [Mus musculus]
# Test: mouse intestinal phosphatase enzyme activation – biochemical, luminescence, single concentration, confirmation (AID 434970)
# Conditions: purified mouse IAP, CDP-Star luminescence, 30 min, at 10 µM; activation factor: measured here: IAP activation factor, stronger effect = higher value; activity change, negative = activation: stronger effect = lower value
SMILES,activation factor,"activity change, negative = activation"
COc1cccc(-c2sc3cc(OC)c(OC)cc3c2-c2ccc(OCCN3CCCCC3)cc2)c1,1.01,-0.55% (inactive)
CCOC(=O)c1ccc(NC(=O)CSc2nnc(C3CCCCC3)n2C)cc1,0.933,6.7% (inactive)
Cc1ccc(NC(=O)CS(=O)CC(=O)NCC2CCCO2)cc1 (configuration not stated),1.07,-6.55% (inactive)
CCn1c(NCc2ccc(N(C)C)cc2)nc2ccccc21,1.11,-10.6% (inactive)
O=C(O)CC(c1cccc(Cl)c1)n1cccc1 (configuration not stated),0.964,3.65% (inactive)
Cc1cccc(-n2nnc(C(=O)NC3CCCc4ccccc43)c2N)c1 (configuration not stated),1.01,-1.4% (inactive)
COc1ccc(-c2nnn(CC(=O)NC3CCCc4ccccc43)n2)cc1OC (configuration not stated),1.06,-5.8% (inactive)
CCN(CC)S(=O)(=O)c1ccc(Cl)c(C(=O)Oc2cccnc2)c1,0.919,8.05% (inactive)
FC(F)(F)c1cccc(NC(=S)NCC2COc3ccccc3O2)c1 (configuration not stated),1.43,-42.8% (inactive)
Cc1onc(-c2ccccc2Cl)c1C(=O)OCC(=O)c1ccc2c(c1)OCCO2,0.972,2.85% (inactive)
C#CCOCCOCCOCCNc1nc(N2CCN(C(=O)CCCCCCCCCCNC(=O)[C@H]([C@@H](C)CC)n3cc(CCCCCN)nn3)CC2)nc(N2CCN(C(=O)CCCCCCCCCCNC(=O)[C@H](CO)n3cc(CCCCCN)nn3)CC2)n1,2.51,-151% (active)
Cc1onc(-c2ccccc2)c1CNC(=O)Nc1cccc(Cl)c1,2.33,-133% (active)
O=C(CN1CCOCC1)Nc1cccc(C(=O)Nc2cccc(C(F)(F)F)c2)c1,1.03,-2.95% (inactive)
COc1ccc(S(=O)(=O)c2ccc(O)cc2)cc1,0.992,0.8% (inactive)
Cc1cnc(NC(=O)c2ccco2)s1,0.954,4.55% (inactive)
CC(C)[C@H]1COCCS(=O)(=O)N1Cc1ccccc1-c1cccc2c1oc1ccccc12,0.927,7.3% (inactive)
CCn1c2ccccc2c2cc(NC(=O)C3CCN(S(=O)(=O)c4cccs4)CC3)ccc21,1.53,-52.7% (inactive)
CCN(CC)S(=O)(=O)c1ccc2c(c1)nc(SCc1nc3ccsc3c(=O)[nH]1)n2CC,0.992,0.85% (inactive)
C/C(CC(=O)Nc1cccc(Cl)c1)=N\NC(=O)Cc1ccc(Cl)cc1,1.02,-2.2% (inactive)
CCN([C@H](CO)CC(C)C)S(=O)(=O)c1ccccc1,1.09,-8.75% (inactive)
CC(O)[C@H](NC(=O)C1(c2ccccc2)CCN(C(=O)OC(C)(C)C)CC1)C(=O)O (some centres not stated),1.15,-15.3% (inactive)

SMILES,activation factor,"activity change, negative = activation"
O=C(Cc1cccs1)Nc1nnc(CCc2ccccc2)s1,1.15,-14.7% (inactive)
COc1ccccc1CN1CCN(S(=O)(=O)c2ccccc2)CC1,0.897,10.3% (inactive)
Clc1ccccc1CN(Cc1ccco1)Cc1nnnn1C1CCCC1,1.07,-7.45% (inactive)
COc1ccc(CNC(=O)Cn2cnc3c(NCc4ccccc4)ncnc32)cc1,1.01,-0.55% (inactive)
O=C(Oc1cccc(NC(=O)c2ccco2)c1)c1ccc(Br)c(S(=O)(=O)N2CCCCC2)c1,0.907,9.3% (inactive)
Cc1ccc(C(C)NC(=S)NCc2ccc(F)cc2)c(C)c1 (configuration not stated),1.39,-38.5% (inactive)
COc1cc(NC(=O)c2ccc(F)cc2)c(OC)cc1Cl,0.929,7.05% (inactive)
O=S1(=O)CC(O)C(Nc2ccccc2)C1 (configuration not stated),0.942,5.85% (inactive)
Cc1ccc(NC(=S)NC2CCCCC2)cc1S(=O)(=O)N(C)C,1.3,-29.9% (inactive)
Cc1csc(SCc2ccccc2C(=O)O)n1,0.948,5.2% (inactive)
NC(=O)C1CCN(CC(=O)Nc2ccccn2)CC1,0.922,7.8% (inactive)
C#CCOCCOCCOCCNc1nc(N2CCN(C(=O)CCCCCCCCCCNC(=O)[C@H]([C@@H](C)CC)n3cc(CCCCN=C(N)N)nn3)CC2)nc(N2CCN(C(=O)CCCCCCCCCCNC(=O)[C@H](CCCN=C(N)N)n3cc(C[C@@H](C)CC)nn3)CC2)n1,9.52,-852% (active)
O=C(Nc1ccccc1)Nc1ccc2c(c1)CCC2,1.95,-94.8% (active)
C[C@H](CO)N1C[C@H](C)[C@@H](CN(C)C(=O)Nc2ccc(C(F)(F)F)cc2)Oc2ccc(NC(=O)NC3CCCCC3)cc2C1=O,1.76,-76.3% (inactive)
Cc1cccc(OCCCSc2nc3ccccc3[nH]2)c1,1.13,-12.6% (inactive)
Cc1ccc(C)c(CN2CCC(CNC(=O)Nc3cccc(Cl)c3C)CC2)c1,2.47,-147% (active)
CCn1cc(CN2CCC(C(=O)Nc3cccc(-c4cccc(Cl)c4)c3)CC2)c(C)n1,4.96,-396% (active)
O=C(c1cccs1)[C@@H]1[C@@H]2C(=O)N(Cc3ccc4c(c3)OCO4)C(=O)[C@@H]2C2c3ccccc3C=CN21 (some centres not stated),0.569,43.1% (inactive)
O=C(Nc1nc2ccc(S(=O)(=O)N3CCCCC3)cc2s1)C1CCCO1 (configuration not stated),0.96,4.05% (inactive)
CC(C)OC(=O)NCCOC(=O)Nc1cccc(Cl)c1,2.12,-112% (active)
CCN(CC)C(=O)[C@H]1CC(CC(=O)NCCC2=CCCCC2)C(=O)N2CCc3c([nH]c4ccc(OC)cc34)[C@]12C (some centres not stated),1.07,-7.45% (inactive)

SMILES,activation factor,"activity change, negative = activation"
CSc1cccc(NC(=O)NCc2cccc(CNC(=O)Nc3cccc(SC)c3)c2)c1,1.62,-61.9% (inactive)
COc1cc2c3c(c1)C1(C(=O)N3C(C)(C)C=C2C)C(C#N)=C(N)Oc2cc(O)ccc21 (configuration not stated),1,-0.3% (inactive)
CCCNC(=O)c1ccccc1NC(=O)CN(c1ccccc1OCC)S(C)(=O)=O,1.15,-15.4% (inactive)
CNC(=O)/C(C#N)=C/c1ccc(-c2ccc(OC)cc2[N+](=O)[O-])o1,0.891,10.9% (inactive)
CN1CCN(CCc2nc3cc(NC(=O)COc4ccccc4)ccc3n2C)CC1,0.96,4.05% (inactive)
O=C(Nc1cccc(Cl)c1)Nc1ccc2c(c1)OCO2,2.46,-146% (active)
FC(F)(F)c1cccc(NC(=S)NCc2ccc(Cl)cc2)c1,1.18,-18.2% (inactive)
COc1ccccc1[C@H]1C(c2cccc(Cl)c2)=NN(c2ccccc2)[C@@H]1CO,1.54,-54.1% (inactive)
O=C(Nc1cccc(C(F)(F)F)c1)NC1CCN(S(=O)(=O)c2ccc(F)cc2)CC1,1.81,-81.5% (inactive)
COc1ccc(NC(=O)N(C)C[C@H]2Oc3ccc(NC(=O)NC4CCCCC4)cc3C(=O)N([C@H](C)CO)C[C@@H]2C)cc1,1.61,-60.9% (inactive)
OC[C@@H]1CC[C@@H](Cc2ccc(-c3ccccc3)cc2)O1,1.07,-7.05% (inactive)
CCOP(=O)(OCC)C(NC(=O)Nc1ccc(C)c(Cl)c1)c1ccccc1 (configuration not stated),2.59,-159% (active)
COc1ccc(C(=O)Nc2ccccc2C(=O)N/N=C/c2cccc3ccccc23)cc1,1.02,-1.95% (inactive)
O=S(=O)(Nc1ccc(Cl)c(C(F)(F)F)c1)c1cnc[nH]1,0.887,11.3% (inactive)
C#CCOCCOCCOCCNc1nc(N2CCN(C(=O)CCCCCCCCCCNC(=O)Cn3cc(CCCCCN)nn3)CC2)nc(N2CCN(C(=O)CCCCCCCCCCNC(=O)[C@H]([C@@H](C)CC)n3cc(CCCCCN)nn3)CC2)n1,3.67,-267% (active)
FC(F)Sc1ccc(NC(=S)NC2CCC(NC(=S)Nc3ccc(SC(F)F)cc3)CC2)cc1 (configuration not stated),2.35,-135% (active)
FC(F)(F)c1nnc2sc(-c3cccs3)nn12,0.967,3.3% (inactive)
O=C(CCS(=O)(=O)c1cccc2nonc12)Nc1cccc2c1CCCC2,0.972,2.85% (inactive)
C#CCOCCOCCOCCNc1nc(N2CCN(C(=O)CCCCCCCCCCNC(=O)[C@H](CCCCN)n3cc(CCCC(=O)O)nn3)CC2)nc(N2CCN(C(=O)CCCCCCCCCCNC(=O)[C@H](CCCN=C(N)N)n3cc(C[C@@H](C)CC)nn3)CC2)n1,2.67,-167% (active)
CCn1c(CC(=O)Nc2ccc(C)cc2)nnc1SCC(=O)NCc1ccccc1,1,-0.4% (inactive)
C[C@@H]1CN([C@H](C)CO)C(=O)c2cc(NC(=O)Nc3ccc(F)cc3)ccc2O[C@H]1CN(C)C(=O)Nc1ccc(C(F)(F)F)cc1,1.57,-57.4% (inactive)

SMILES,activation factor,"activity change, negative = activation"
CCCCC(=O)Nc1ccc(NC(=O)c2cccnc2)cn1,1.06,-5.55% (inactive)
COc1cc2c(c(OC)c1OC)C(c1ccccc1C)CC(=O)O2 (configuration not stated),1.07,-6.55% (inactive)
Cc1ccc(S(=O)(=O)C2CCOC2=O)cc1 (configuration not stated),0.793,20.7% (inactive)
O=C1CN=C(Nc2ccccc2Cl)N1Cc1ccc2c(c1)OCO2,1.07,-7.1% (inactive)
CSc1ccccc1NC(=O)Nc1ccc(F)c(Cl)c1,1.83,-83.2% (inactive)
CC(C)(C)c1ccc(OCC(=O)NCc2ccco2)c(Br)c1,0.869,13.1% (inactive)
CC(NC(=O)Nc1ccc(Cl)cc1)C(c1cccs1)N1CCOCC1 (configuration not stated),1.71,-71.1% (inactive)
Cc1cccc(C2=NN(c3ccc(Br)cc3)[C@@H](C(=O)N3CCOC3=O)[C@@H]2C)c1,0.974,2.65% (inactive)
CN(c1cccc(NC(=O)Nc2ccc(Cl)cc2)c1)S(C)(=O)=O,1.91,-91.2% (inactive)
O=C(Nc1ccc(Cl)c(Cl)c1)Nc1cc(S(=O)(=O)N2CCOCC2)ccc1N1CCCC1,2.53,-153% (active)
COCc1c(C)cc(C)c(/C=N/O)c1C,0.951,4.9% (inactive)
O=C(Nc1ccc(Cl)cc1)Nc1ccc(N2CCOCC2)cc1,1.17,-16.9% (inactive)
COc1ccc(OC)c(NC(=O)C(=O)/C=C(\O)c2cc(OC)ccc2OC)c1,0.905,9.55% (inactive)
COc1ccc(C2C(C(=O)Nc3ccccc3)=C(C)N=C3SCC(=O)N32)cc1 (configuration not stated),0.843,15.7% (inactive)
CC(=O)NC1=NN(C(C)=O)C(c2cccs2)S1 (configuration not stated),1.08,-8% (inactive)
COc1ccc(OC)c(N)c1,0.877,12.3% (inactive)
COc1ccc(NC(=O)CCS(=O)(=O)c2cccc3nonc23)c(OC)c1,0.945,5.5% (inactive)
Cc1onc(-c2ccccc2)c1NC(=O)Nc1ccc(OC(F)F)cc1,1.48,-47.9% (inactive)
